# In PubChem BioAssay (NCATS):
# Records with an inconclusive call do not appear. A call without a number means that no potency is given here. Active and inactive are the calls of the source. The call rests on the fitted dose curve; in most records, active means well fitted curve in the direction sought with a large enough effect; inconclusive means small, poorly fitted or top-dose-only effect, or another doubt; inactive means no such curve, though single readings can be large; an effect the other way counts as inactive or inconclusive.
# Assays:
# [1] = Quantitative High-Throughput drug screen in 47 multiple myeloma cell lines against the NCATS MIPE library collection: EJM_DSMZ cell viability assay (AID 1918926; further: nearly all actives have a fitted effect of over 30% in size; further: potency means the concentration at half of the fitted maximal effect); conditions: EJM myeloma cell viability, CellTiter-Glo ATP, 48 h; series mostly up to 45.8 µM
# Procedure, shortened: (§1)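 Steps: seed 500 cells per well; pin-transfer MIPE 4.0 library; incubate 48 h at 37C, 5% CO2, humidified; add CellTiter-Glo, 5 min room temperature; read luminescence.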
# [2] = Quantitative High-Throughput drug screen in 47 multiple myeloma cell lines against the NCATS MIPE library collection: ARP1_JJKsccF8 cell viability assay (AID 1918928; further: nearly all actives have a fitted effect of over 40% in size; further: potency means the concentration at half of the fitted maximal effect); conditions: ARP1 myeloma cells viability, CellTiter-Glo ATP, 48 h; series mostly up to 45.8 µM
# Procedure, shortened: (§2)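 Viability screen: myeloma cells (500/well) incubated 48 h at 37 °C, humidified 5% CO2, with pinned library compounds; CellTiter-Glo added, luminescence read; DMSO wells set 100%, medium-only wells 0%.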
# [3] = Quantitative High-Throughput drug screen in 47 multiple myeloma cell lines against the NCATS MIPE library collection: Karpas620_DSMZ cell viability assay (AID 1918959); conditions: Karpas620 myeloma viability, CellTiter-Glo ATP luminescence, 48 h; series mostly up to 45.8 µM; further: nearly all actives have a fitted effect of over 30% in size; further: potency means the concentration at half of the fitted maximal effect
# Procedure, shortened: (§3)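 We plated 500 myeloma cells per well, pinned in MIPE 4.0 compounds, and incubated for 48 hours at 37C. ATP was then quantified with CellTiter-Glo, with DMSO and media-only wells defining 100% and 0%.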
# [4] = Quantitative High-Throughput drug screen in 47 multiple myeloma cell lines against the NCATS MIPE library collection: JIM3_ECACC cell viability assay (AID 1918963; further: nearly all actives have a fitted effect of over 35% in size; further: potency means the concentration at half of the fitted maximal effect); conditions: JIM3 myeloma viability, CellTiter-Glo ATP, 48 h; series mostly up to 45.8 µM
# Procedure, shortened: as §3
# [5] = Quantitative High-Throughput drug screen in 47 multiple myeloma cell lines against the NCATS MIPE library collection: JJN3_DSMZ cell viability assay (AID 1918966; further: nearly all actives have a fitted effect of over 50% in size; further: potency means the concentration at half of the fitted maximal effect); conditions: JJN3 myeloma cells viability, CellTiter-Glo ATP, 48 h; series mostly up to 45.8 µM
# Procedure, shortened: as §1
# [6] = Quantitative High-Throughput drug screen in 47 multiple myeloma cell lines against the NCATS MIPE library collection: H1112_PLB cell viability assay (AID 1918967; further: nearly all actives have a fitted effect of over 30% in size; further: potency means the concentration at half of the fitted maximal effect); conditions: H1112 myeloma cells viability, ATP luminescence, 48 h; series mostly up to 45.8 µM
# Procedure, shortened: as §1
# [7] = Quantitative High-Throughput drug screen in 47 multiple myeloma cell lines against the NCATS MIPE library collection: Karpas25_ECACC cell viability assay (AID 1918968; further: nearly all actives have a fitted effect of over 35% in size; further: potency means the concentration at half of the fitted maximal effect); conditions: Karpas25 myeloma viability, CellTiter-Glo ATP, 48 h; series mostly up to 45.8 µM
# Procedure, shortened: as §1
# [8] = Quantitative High-Throughput drug screen in 47 multiple myeloma cell lines against the NCATS MIPE library collection: Delta47_JCRB cell viability assay (AID 1918925; further: nearly all actives have a fitted effect of over 45% in size; further: potency means the concentration at half of the fitted maximal effect); conditions: Delta47 myeloma viability, CellTiter-Glo ATP, 48 h; series mostly up to 45.8 µM
# Procedure, shortened: as §1
# [9] = Quantitative High-Throughput drug screen in 47 multiple myeloma cell lines against the NCATS MIPE library collection: AMO1_DSMZ cell viability assay (AID 1918927; further: nearly all actives have a fitted effect of over 30% in size; further: potency means the concentration at half of the fitted maximal effect); conditions: AMO1 myeloma cells viability, CellTiter-Glo ATP luminescence, 48 h; series mostly up to 45.8 µM
# Procedure, shortened: as §1
# [10] = Quantitative High-Throughput drug screen in 47 multiple myeloma cell lines against the NCATS MIPE library collection: ARD_JJKsccE7 cell viability assay (AID 1918929; further: potency means the concentration at half of the fitted maximal effect); conditions: ARD myeloma cell line viability, CellTiter-Glo, 48 h; series mostly up to 45.8 µM
# Procedure, shortened: as §1
# [11] = Quantitative High-Throughput drug screen in 47 multiple myeloma cell lines against the NCATS MIPE library collection: KMM1_JCRB cell viability assay (AID 1918960); conditions: KMM1 myeloma viability, CellTiter-Glo ATP luminescence, 48 h; series mostly up to 45.8 µM; further: nearly all actives have a fitted effect of over 30% in size; further: potency means the concentration at half of the fitted maximal effect
# Procedure, shortened: as §2
# [12] = Quantitative High-Throughput drug screen in 47 multiple myeloma cell lines against the NCATS MIPE library collection: Karpas417_ECACC cell viability assay (AID 1918961); conditions: Karpas417 myeloma viability, CellTiter-Glo ATP luminescence, 48 h; viability (% of DMSO): at 45.8 µM (top of the series)
# Procedure, shortened: (§4)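 Viability readout: CellTiter-Glo luminescence following 5 min room-temperature incubation with reagent. Prior exposure: 48 h, 37C, humidified 5% CO2, 500 cells per well.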
# [13] = Quantitative High-Throughput drug screen in 47 multiple myeloma cell lines against the NCATS MIPE library collection: KHM11_PLB cell viability assay (AID 1918962); conditions: KHM11 myeloma cell viability, CellTiter-Glo ATP luminescence, 48 h; series mostly up to 45.8 µM; further: nearly all actives have a fitted effect of over 35% in size; further: potency means the concentration at half of the fitted maximal effect
# Procedure, shortened: as §3
# [14] = Quantitative High-Throughput drug screen in 47 multiple myeloma cell lines against the NCATS MIPE library collection: JIM1_ECACC cell viability assay (AID 1918964); conditions: JIM1 myeloma viability, CellTiter-Glo ATP luminescence, 48 h; series mostly up to 45.8 µM
# Procedure, shortened: as §1
# [15] = Quantitative High-Throughput drug screen in 47 multiple myeloma cell lines against the NCATS MIPE library collection: INA6_PLB cell viability assay (AID 1918965; further: nearly all actives have a fitted effect of over 55% in size; further: potency means the concentration at half of the fitted maximal effect); conditions: INA6 myeloma viability, CellTiter-Glo ATP luminescence, 48 h; series mostly up to 45.8 µM
# Procedure, shortened: as §4
# [16] = Quantitative High-Throughput drug screen in 47 multiple myeloma cell lines against the NCATS MIPE library collection: FR4_PLB cell viability assay (AID 1918924; further: nearly all actives have a fitted effect of over 35% in size); conditions: FR4_PLB myeloma cells viability, CellTiter-Glo ATP, 48 h; series mostly up to 45.8 µM
# Procedure, shortened: as §3
compound,measurement,setting,value
CCCCCCNC(=O)n1cc(F)c(=O)[nH]c1=O,Potency,[1],inactive
same,Potency,[2],8.33 µM (active)
same,Potency,[3],inactive
same,Potency,[4],16.6 µM (active)
same,Potency,[5],23.5 µM (active)
same,Potency,[6],5.26 µM (active)
same,Potency,[7],7.43 µM (active)
Cc1oc(=O)oc1CN1CCN(c2cc3c(cc2F)c(=O)c(C(=O)O)c2n3C(C)S2)CC1 (configuration not stated),Potency,[8],inactive
same,Potency,[9],inactive
same,Potency,[2],14.8 µM (active)
same,Potency,[10],inactive
same,Potency,[11],inactive
same,Potency,[4],inactive
same,Potency,[5],14.8 µM (active)
same,Potency,[6],inactive
same,Potency,[7],inactive
CCOC(=O)c1ccc(C#Cc2ccc3c(c2)C(C)(C)CCS3)nc1,Potency,[9],inactive
same,Potency,[3],inactive
same,Potency,[11],inactive
same,viability (% of DMSO),[12],132% (active)
same,Potency,[4],18.7 µM (active)
same,Potency,[6],20.9 µM (active)
CC(C)C1CCC(C(=O)N[C@H](Cc2ccccc2)C(=O)O)CC1 (some centres not stated),Potency,[8],inactive
same,Potency,[1],inactive
same,Potency,[9],inactive
same,Potency,[2],inactive
same,Potency,[3],inactive
same,Potency,[13],inactive
same,Potency,[4],inactive
same,Potency,[14],inactive
same,Potency,[6],inactive
CC(=O)[C@H]1CC[C@H]2[C@@H]3CCC4=CC(=O)CC[C@]4(C)[C@H]3CC[C@]12C,Potency,[8],inactive
same,Potency,[9],inactive
same,Potency,[11],inactive
same,Potency,[15],16.6 µM (active)
C[C@@H]1CN(c2c(F)c(N)c3c(=O)c(C(=O)O)cn(C4CC4)c3c2F)C[C@H](C)N1,Potency,[1],inactive
same,Potency,[9],inactive
same,Potency,[2],inactive
same,Potency,[11],inactive
same,Potency,[4],inactive
same,Potency,[15],inactive
same,Potency,[6],inactive
same,Potency,[7],inactive
CNNCc1ccc(C(=O)NC(C)C)cc1,Potency,[1],inactive
same,Potency,[3],inactive
same,Potency,[11],2.96 µM (active)
same,Potency,[13],inactive
same,Potency,[4],inactive
same,Potency,[5],inactive
same,Potency,[6],inactive
same,Potency,[7],5.26 µM (active)
CNC1CCCN(c2c(F)cc3c(=O)c(C(=O)O)cn(C4CC4)c3c2OC)C1 (configuration not stated),Potency,[16],inactive
same,Potency,[2],inactive
same,Potency,[4],inactive
same,Potency,[14],inactive
same,Potency,[7],9.35 µM (active)
O[C@@H](CNC[C@H](O)[C@H]1CCc2cc(F)ccc2O1)[C@@H]1CCc2cc(F)ccc2O1,Potency,[8],18.7 µM (active)
same,Potency,[1],inactive
same,Potency,[9],26.4 µM (active)
same,Potency,[2],14.8 µM (active)
same,Potency,[11],16.6 µM (active)
same,Potency,[13],26.4 µM (active)
same,Potency,[4],23.5 µM (active)
same,Potency,[6],29.6 µM (active)
CCC(C)(C)c1ccc(CC(C)CN2C[C@@H](C)O[C@@H](C)C2)cc1 (some centres not stated),Potency,[3],inactive
same,Potency,[11],inactive
same,Potency,[12],inactive
N[C@@H](C(=O)N[C@@H]1C(=O)N2C(C(=O)O)=C(Cl)CS[C@H]12)c1ccccc1,Potency,[8],inactive
same,Potency,[1],inactive
same,Potency,[2],inactive
same,Potency,[10],inactive
same,Potency,[11],inactive
same,Potency,[4],inactive
same,Potency,[14],inactive
same,Potency,[15],inactive
same,Potency,[5],inactive
same,Potency,[6],inactive
CCOC(=O)[C@H](CCc1ccccc1)N[C@H]1CCc2ccccc2N(CC(=O)O)C1=O,Potency,[8],20.9 µM (active)
same,Potency,[1],23.5 µM (active)
same,Potency,[9],7.43 µM (active)
same,Potency,[10],18.7 µM (active)
same,Potency,[3],14.8 µM (active)
same,Potency,[11],18.7 µM (active)
same,Potency,[13],37.2 µM (active)
same,Potency,[4],20.9 µM (active)
same,Potency,[5],23.5 µM (active)
same,Potency,[6],23.5 µM (active)
same,Potency,[7],20.9 µM (active)
Cc1ncc([N+](=O)[O-])n1CCO,Potency,[8],inactive
same,Potency,[1],inactive
same,Potency,[2],inactive
same,Potency,[3],inactive
same,Potency,[11],inactive
same,Potency,[4],inactive
same,Potency,[5],inactive
same,Potency,[6],inactive
same,Potency,[7],inactive
